Reference: PubChem BioAssay (EPA / NIEHS)
Records with an inconclusive call do not appear. Calls of active or inactive are those of the source. Rule for the calls, unless noted: active = hit-call score of the fitted dose curve at least 0.9, where 1 is the maximum; inactive = score below 0.9.

How the values were obtained:
[1] = target: Retinoic acid receptor RXR-alpha (Homo sapiens) (UniProt P19793); assay: ATG_RXRa_TRANS: Attagene TRANS-FACTORIAL HepG2 Assay for human Retinoid X Receptor alpha (RXRa) (AID 2283012; active = hit-call score of the fitted dose curve at least 0.9, where 1 is the maximum)
Procedure, shortened: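 Read-out: fluorescent reporter-transcript fragments quantified by capillary electrophoresis after RT-PCR. Transiently transfected HepG2 cells carrying GAL4-UAS reporters and NR-GAL4 chimeras were exposed to chemical for 24 h; activity scored as increase over DMSO.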

[2] = target: human Thyroid Receptor alpha (THRa1), THRA (gene 7067) (UniProt P10827); assay: ATG_THRa1_TRANS: Attagene TRANS-FACTORIAL HepG2 Assay for human Thyroid Receptor alpha (THRa1) (AID 2283014; active = hit-call score of the fitted dose curve at least 0.9, where 1 is the maximum)
Procedure, shortened: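 HepG2 cells transiently transfected with chimeric NR-Gal4 and GAL4-UAS reporter units, dosed 24 h. Reporter mRNA quantified by RT-PCR, fluorescent labeling, HpaI digestion and capillary electrophoresis; gain-of-signal fit versus DMSO.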

[3] = read-out: E-selectin (Homo sapiens) (UniProt P16581); assay: BSK_3C_Eselectin: BioMAP Diversity Plus: 3C Assay for Eselectin Biomarker Activity (AID 2283015); details: primary human endothelial cells (HUVEC); actives raise or lower the signal
Procedure, shortened: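 Primary human umbilical vein endothelial cells (3C system), read 24 h after compound addition; E-selectin measured by ELISA. Bidirectional curve fitting against DMSO baseline; cytotoxicity by parallel SRB total-protein staining.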

[4] = read-out: Interleukin-1 alpha (IL1a), IL1A (gene 3552); assay: BSK_BE3C_IL1a: BioMAP Diversity Plus: BE3C Assay for Interleukin-1 alpha (IL1a) Biomarker Activity (AID 2283016); details: primary human bronchial epithelial cells; actives raise or lower the signal
Procedure, shortened: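 ELISA read-out of IL-1a from human lung bronchial epithelial primary cells, 24 h post-dose. Gain or loss of signal fitted relative to DMSO negative control.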

[5] = read-out: Monocyte Chemoattractant Protein-1 (MCP1), CCL2 (gene 6347); assay: BSK_3C_MCP1: BioMAP Diversity Plus: 3C Assay for Monocyte Chemoattractant Protein-1 (MCP1) Biomarker Activity (AID 2283017); details: primary human endothelial cells (HUVEC); actives raise or lower the signal
Procedure, shortened: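 Human umbilical vein endothelial cells (3C system) exposed to chemicals for 24 h; MCP-1 quantified by ELISA against the DMSO baseline with bidirectional fitting, and parallel SRB staining used to assess cytotoxicity.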

[6] = read-out: Monocyte Chemoattractant Protein-1 (MCP1), CCL2 (gene 6347); assay: BSK_4H_MCP1: BioMAP Diversity Plus: 4H Assay for Monocyte Chemoattractant Protein-1 (MCP1) Biomarker Activity (AID 2283018); details: primary human endothelial cells (HUVEC); actives raise or lower the signal
Procedure, shortened: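 HUVEC primary cells, 24 h post-dose, MCP-1 by ELISA. Gain or loss of signal fitted bidirectionally vs DMSO baseline. Cytotoxicity: SRB stain (0.1% after 10% TCA fixation), read 560 nm, parallel cultures.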

[7] = read-out: Human Leukocyte Antigen - DR isotype (HLADR), HLA-DRA (gene 3122); assay: BSK_3C_HLADR: BioMAP Diversity Plus: 3C Assay for Human Leukocyte Antigen - DR isotype (HLADR) Biomarker Activity (AID 2283019); details: primary human endothelial cells (HUVEC); actives raise or lower the signal
Procedure, shortened: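 HUVEC monoculture, HLA-DR measured by ELISA 24 h after chemical dosing. Fitted bidirectionally against DMSO baseline; parallel SRB staining assessed cytotoxicity, with 3C proliferation read by SRB at 48 h.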

[8] = read-out: Interleukin-8 (IL8), CXCL8 (gene 3576); assay: BSK_3C_IL8: BioMAP Diversity Plus: 3C Assay for Interleukin-8 (IL8) Biomarker Activity (AID 2283020); details: primary human endothelial cells (HUVEC); actives raise or lower the signal
Procedure, shortened: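 HUVEC, 3C stimulation; 24 h compound exposure; IL-8 read by ELISA; gain or loss of signal fitted relative to DMSO control.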

[9] = read-out: Monokine induced gamma interferon (MIG), CXCL9 (gene 4283); assay: BSK_3C_MIG: BioMAP Diversity Plus: 3C Assay for Monokine induced gamma interferon (MIG) Biomarker Activity (AID 2283021); details: primary human endothelial cells (HUVEC); actives raise or lower the signal
Procedure, shortened: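 HUVEC, 3C system; 24 h chemical exposure; MIG by ELISA; bidirectional fit vs DMSO baseline.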

[10] = target: human Vitamin D Receptor (VDR), VDR (gene 7421) (UniProt P11473); assay: ATG_VDR_TRANS: Attagene TRANS-FACTORIAL HepG2 Assay for human Vitamin D Receptor (VDR) (AID 2283022; active = hit-call score of the fitted dose curve at least 0.9, where 1 is the maximum)
Procedure, shortened: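 HepG2 cells were transiently transfected with GAL4-UAS reporter units and a chimeric VDR-Gal4 construct, then dosed for 24 hours. Reporter mRNA was quantified by RT-PCR, fluorescent labeling, HpaI digestion and capillary electrophoresis; gain of signal analysed vs DMSO.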

[11] = BSK_3C_SRB: Viability Assessment in the BioMAP Diversity Plus: 3C Assay (AID 2283023); details: primary human endothelial cells (HUVEC);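 note: fitted both ways against DMSO so a hit may be signal rise or drop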
Procedure, shortened: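 Human umbilical vein endothelial cells in the 3C system, treated 24 h. Total protein measured by 0.1% sulforhodamine B staining after 10% TCA fixation, read at 560 nm; bidirectional fit versus DMSO.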

[12] = read-out: Matrix Metallopeptidase 1 (MMP1), MMP1 (gene 4312); assay: BSK_BE3C_MMP1: BioMAP Diversity Plus: BE3C Assay for Matrix Metallopeptidase 1 (MMP1) Biomarker Activity (AID 2283024); details: primary human bronchial epithelial cells; actives raise or lower the signal
Procedure, shortened: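 ELISA read-out of MMP1 in human lung bronchial epithelial primary cultures, 24 h post-dose; bidirectional curve fit vs DMSO baseline, gain or loss of signal scored.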

[13] = BSK_3C_Vis: BioMAP Diversity Plus: 3C Assay for Morphology Visualization (AID 2283025); details: primary human endothelial cells (HUVEC);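 note: fitted both ways so gain or loss versus DMSO counts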
Procedure, shortened: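 HUVEC, 3C system; light microscopy of morphology at 24 h post-dose. Bidirectional fit vs DMSO baseline. Secondary readout, background-control function.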

[14] = read-out: Pselectin, SELP (gene 6403); assay: BSK_4H_Pselectin: BioMAP Diversity Plus: 4H Assay for Pselectin Biomarker Activity (AID 2283026); details: primary human endothelial cells (HUVEC); actives raise or lower the signal
Procedure, shortened: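 HUVEC, 24 h chemical exposure; P-selectin read by ELISA. Bidirectional curve fit vs DMSO baseline; gain or loss of signal scored.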

[15] = BSK_4H_SRB: Viability Assessment in the BioMAP Diversity Plus: 4H Assay (AID 2283027); details: primary human endothelial cells (HUVEC);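 note: cells exposed to compound for 24 h before staining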
Procedure, shortened: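 HUVEC, 24 h post-dose; 10% TCA fix, 0.1% SRB stain, A560 nm. Total protein = overt cytotoxicity, parallel to biomarker read. Bidirectional fit vs DMSO baseline.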

[16] = BSK_BE3C_SRB: Viability Assessment in the BioMAP Diversity Plus: BE3C Assay (AID 2283028); details: primary human bronchial epithelial cells
Procedure, shortened: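 Human bronchial epithelial primary cells in confluent culture, 24 h after chemical dosing; total protein by 0.1% SRB staining after 10% TCA fixation, read at 560 nm. Bidirectional fitting versus DMSO baseline.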

[17] = read-out: Thrombomodulin, THBD (gene 7056); assay: BSK_3C_Thrombomodulin: BioMAP Diversity Plus: 3C Assay for Thrombomodulin Biomarker Activity (AID 2283029); details: primary human endothelial cells (HUVEC); actives raise or lower the signal
Procedure, shortened: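 HUVEC, 3C conditions; compound 24 h; thrombomodulin by ELISA; bidirectional curve fit vs DMSO baseline; parallel SRB total-protein staining for cytotoxicity.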

[18] = read-out: Urokinase-type plasminogen activator receptor (uPAR), PLAUR (gene 5329); assay: BSK_4H_uPAR: BioMAP Diversity Plus: 4H Assay for Urokinase-type plasminogen activator receptor (uPAR) Biomarker Activity (AID 2283030); details: primary human endothelial cells (HUVEC); actives raise or lower the signal
Procedure, shortened: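 Human umbilical vein endothelial cells in the 4H system, 24 h after chemical dosing. Cell-surface uPAR measured by ELISA, fitted in both directions versus DMSO; cytotoxicity checked by SRB total protein in parallel cultures.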

[19] = read-out: Vascular endothelial growth factor receptor 2 (Homo sapiens) (UniProt P35968); assay: BSK_4H_VEGFRII: BioMAP Diversity Plus: 4H Assay for Vascular endothelial growth factor receptor 2 (VEGFR2) Biomarker Activity (AID 2283031); details: primary human endothelial cells (HUVEC); actives raise or lower the signal
Procedure, shortened: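 Primary human umbilical vein endothelial cells (4H system), 24 h exposure; cell-surface VEGFR2 measured by ELISA. Bidirectional fitting versus DMSO; cytotoxicity checked in parallel by SRB total-protein staining.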

Measured: AC50

Sequence of human Vitamin D Receptor (VDR), VDR (gene 7421) (P11473 whole entry, looked up, the tested form may be a part): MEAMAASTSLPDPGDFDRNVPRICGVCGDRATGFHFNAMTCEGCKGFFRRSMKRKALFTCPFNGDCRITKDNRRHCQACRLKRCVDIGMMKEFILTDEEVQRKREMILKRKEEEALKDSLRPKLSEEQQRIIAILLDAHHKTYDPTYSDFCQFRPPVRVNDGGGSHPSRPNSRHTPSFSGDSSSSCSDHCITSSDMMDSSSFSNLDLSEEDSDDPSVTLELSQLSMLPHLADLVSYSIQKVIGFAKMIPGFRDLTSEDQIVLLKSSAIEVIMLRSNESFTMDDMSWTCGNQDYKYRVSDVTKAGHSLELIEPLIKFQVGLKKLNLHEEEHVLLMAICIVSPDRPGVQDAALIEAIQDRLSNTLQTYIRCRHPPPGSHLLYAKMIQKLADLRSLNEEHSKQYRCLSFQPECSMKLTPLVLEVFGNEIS
Sequence of E-selectin (Homo sapiens) (P16581 whole entry, looked up): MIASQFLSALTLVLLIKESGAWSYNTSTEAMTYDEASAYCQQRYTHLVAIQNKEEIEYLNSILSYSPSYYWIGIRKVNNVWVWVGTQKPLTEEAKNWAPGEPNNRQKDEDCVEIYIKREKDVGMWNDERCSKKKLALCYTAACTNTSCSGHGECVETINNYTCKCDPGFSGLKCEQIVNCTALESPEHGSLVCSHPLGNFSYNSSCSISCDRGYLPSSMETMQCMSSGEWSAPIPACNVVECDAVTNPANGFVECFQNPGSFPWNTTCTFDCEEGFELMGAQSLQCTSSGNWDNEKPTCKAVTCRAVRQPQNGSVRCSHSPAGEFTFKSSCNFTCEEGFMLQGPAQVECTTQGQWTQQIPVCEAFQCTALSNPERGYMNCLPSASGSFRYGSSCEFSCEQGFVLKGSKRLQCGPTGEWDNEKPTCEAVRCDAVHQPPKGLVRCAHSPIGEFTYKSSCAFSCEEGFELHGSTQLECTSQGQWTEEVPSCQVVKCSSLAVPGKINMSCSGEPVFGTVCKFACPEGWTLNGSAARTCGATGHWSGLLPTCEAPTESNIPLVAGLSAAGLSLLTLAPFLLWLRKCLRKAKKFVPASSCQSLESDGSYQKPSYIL
Sequence of human Thyroid Receptor alpha (THRa1), THRA (gene 7067) (P10827 whole entry, looked up, the tested form may be a part): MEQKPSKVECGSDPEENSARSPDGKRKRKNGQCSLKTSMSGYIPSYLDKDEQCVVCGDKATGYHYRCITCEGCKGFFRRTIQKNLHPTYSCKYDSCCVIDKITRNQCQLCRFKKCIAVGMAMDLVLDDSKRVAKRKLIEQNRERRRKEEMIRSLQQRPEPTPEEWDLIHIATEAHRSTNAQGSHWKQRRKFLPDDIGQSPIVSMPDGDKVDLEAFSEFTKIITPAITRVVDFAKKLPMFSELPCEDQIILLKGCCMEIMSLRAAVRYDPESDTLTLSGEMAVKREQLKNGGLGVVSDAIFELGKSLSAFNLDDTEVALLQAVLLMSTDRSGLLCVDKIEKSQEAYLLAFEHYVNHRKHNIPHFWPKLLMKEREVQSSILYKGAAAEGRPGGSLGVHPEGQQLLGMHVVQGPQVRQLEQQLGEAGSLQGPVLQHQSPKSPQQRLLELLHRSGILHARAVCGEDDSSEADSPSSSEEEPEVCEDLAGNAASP
Sequence of Retinoic acid receptor RXR-alpha (Homo sapiens) (P19793 whole entry, looked up, the tested form may be a part): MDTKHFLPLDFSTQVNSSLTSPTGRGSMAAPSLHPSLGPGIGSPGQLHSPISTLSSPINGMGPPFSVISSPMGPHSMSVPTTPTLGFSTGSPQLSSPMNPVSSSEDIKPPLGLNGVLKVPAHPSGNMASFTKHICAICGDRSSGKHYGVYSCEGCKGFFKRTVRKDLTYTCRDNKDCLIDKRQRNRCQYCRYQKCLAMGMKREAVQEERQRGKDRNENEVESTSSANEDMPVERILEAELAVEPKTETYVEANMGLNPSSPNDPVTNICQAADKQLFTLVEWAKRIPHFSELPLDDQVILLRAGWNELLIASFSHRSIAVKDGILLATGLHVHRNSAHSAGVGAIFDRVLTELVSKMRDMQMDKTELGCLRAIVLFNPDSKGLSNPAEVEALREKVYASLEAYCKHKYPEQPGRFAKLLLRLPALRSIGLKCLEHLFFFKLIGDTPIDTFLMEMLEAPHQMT

Cc1ccc(N(C)C)cc1
inactive: [1] | [2] | [3] | [4] | [5] | [6] | [7] | [8] | [9] | [10] | [11] | [12] | [13] | [14] | [15] | [16] | [17] | [18] | [19]

Cc1ccc(C(C)C)c(O)c1
inactive: [1] | [2] | [3] | [4] | [5] | [6] | [7] | [8] | [9] | [11] | [12] | [13] | [14] | [15] | [16] | [17] | [18] | [19]

C1CCC(SSC2CCCCC2)CC1
inactive: [1] | [2] | [3] | [4] | [5] | [6] | [8] | [9] | [10] | [11] | [12] | [13] | [14] | [15] | [16] | [17] | [18] | [19]
active: [7] 20 µM

Nc1ccccc1N
active: [3] 17.2 µM | [7] 20 µM
inactive: [1] | [2] | [4] | [5] | [6] | [8] | [9] | [10] | [11] | [12] | [13] | [14] | [15] | [16] | [17] | [18] | [19]

CCCCCCCCCCCCCCCC
inactive: [1] | [2] | [3] | [4] | [5] | [6] | [7] | [8] | [9] | [11] | [12] | [13] | [14] | [15] | [16] | [17] | [18] | [19]

CCCCCC(=O)O
inactive: [1] | [3] | [4] | [5] | [6] | [7] | [8] | [9] | [10] | [11] | [12] | [13] | [14] | [15] | [16] | [17] | [18] | [19]

Nc1ccc2c(c1)C(=O)c1ccccc1C2=O
inactive: [1] | [2] | [3] | [4] | [5] | [6] | [7] | [8] | [9] | [11] | [12] | [13] | [14] | [15] | [16] | [17] | [18] | [19]
